Data published in PubChem BioAssay (Tox21).
Records with an inconclusive call do not appear. Active and inactive are the calls of the source. Calls follow the shape of the dose curve; as a rule, active = well fitted inhibition curve with a large enough effect in the repeat runs; inconclusive = weak or mixed curves; inactive = no such curve, though single readings can be large or run the other way.

molecular target: Cytochrome P450 3A4 (Homo sapiens) (UniProt P08684); test: Cytochrome P450 Family 3 Subfamily A Member 4 (CYP3A4) small molecule antagonists: luciferase reporter qHTS assay (AID 1671201); conditions: P450-Glo CYP3A4 enzyme, luciferin luminescence, 1 h; series mostly up to 115 µM; activity change, negative = inhibition: at the top concentration; also: nearly all actives have a fitted effect of over 50% in size
From the text: National Center for Advancing Translational Sciences [NCATS]
U.S. Environmental Protection Agency [EPA]
National Institutes of Environmental Health Sciences [NIEHS]
National Toxicology Program [NTP]
U.S. Food and Drug Administration [FDA]
Cytochrome P450 (CYP) enzymes are membrane-bound hemeproteins that play a key role in metabolism of drugs and xenobiotics. Evaluation of the effect of chemicals on CYP isozymes is useful to minimize the adverse drug reactions and toxicities in drug development process. Tox21 chemicals were tested for their effect on CYP enzyme activities by using P450-Glo (TM) screening systems (Promega Corporation, Madison, WI). These systems provide a luminescent method containing proluciferin substrates and are converted to luciferin products by CYP isozymes. The luciferin products formed are detected with a luciferin detection reagent, and the amount of light produced is proportional to CYP activity. P450-Glo (TM) CYP3A4 screening system (Catalog. No. V9910) was used to detect the compounds that interfere in CYP3A4 activity. The positive control compound used for CYP3A4 assay is ketoconazole (Sigma-Aldrich, St. Louis, MO).
Tox21 Assay Protocol Summary:
Two ul of enzyme-substrate mix was dispensed into medium binding white/solid 1536-well plates (Greiner Bio-One North America Inc., Monroe, NC) using a BioRaptr Flying Reagent Dispenser (FRD, Beckman Coulter, Brea, CA). Compounds dissolved in DMSO and positive control (ketoconazole) were transferred to the assay plates at 23 nl using a Pintool station (Wako, San Diego, CA). The assay plates were incubated at room temperature for 10 min. Then 2 ul of NADPH regeneration solution was added to each well of the assay plates using an FRD and incubated at room temperature for 1 h. The reaction was stopped by adding 4 ul of detection reagent using an FRD and after 20 min incubation at room temperature the luminescence signal was measured using a ViewLux plate reader (Perkin Elmer, Shelton, CT). Data were expressed as relative luminescence units.
% is scaled to controls: 0 for no effect and ±100 for the full control effect; potency is read from the fitted curve at half-maximal effect.

Sequence of Cytochrome P450 3A4 (Homo sapiens) (P08684 whole entry, looked up): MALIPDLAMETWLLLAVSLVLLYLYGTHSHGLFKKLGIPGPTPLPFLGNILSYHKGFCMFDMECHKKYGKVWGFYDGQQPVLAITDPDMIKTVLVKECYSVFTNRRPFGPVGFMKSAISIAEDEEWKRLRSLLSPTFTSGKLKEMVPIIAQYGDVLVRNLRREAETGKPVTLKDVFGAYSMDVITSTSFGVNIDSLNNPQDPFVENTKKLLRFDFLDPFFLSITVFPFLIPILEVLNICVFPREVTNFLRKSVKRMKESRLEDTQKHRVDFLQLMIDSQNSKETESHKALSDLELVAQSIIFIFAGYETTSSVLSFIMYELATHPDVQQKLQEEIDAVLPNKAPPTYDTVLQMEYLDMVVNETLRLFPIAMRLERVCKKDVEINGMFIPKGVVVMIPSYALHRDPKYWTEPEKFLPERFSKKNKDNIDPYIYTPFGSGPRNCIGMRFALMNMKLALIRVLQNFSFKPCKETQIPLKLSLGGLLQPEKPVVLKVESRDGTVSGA

Compound | activity change, negative = inhibition | Potency
CCCOC(=O)c1c(Cl)c(Cl)c(Cl)c(Cl)c1C(=O)OCCC | 2.84% (inactive) | –
CC(C(=O)O)c1ccc(C(=O)c2cccs2)cc1 (stereo not given) | 1.86% [at 52.9 µM] (inactive) | –
O=C1CC[C@@H](C(=O)O)N1 | 3.6% [at 52.9 µM] (inactive) | –
Cc1c(C2(c3cc(Br)c(O)c(Br)c3C)OS(=O)(=O)c3ccccc32)cc(Br)c(O)c1Br | – | 27.4 µM (active)
CCCCCCCCCCCSCC(=O)O | 79.6% (inactive) | –
NC(=O)c1ccccc1[N+](=O)[O-] | 1.71% (inactive) | –
CCN(Cc1cccc(S(=O)(=O)O)c1)c1ccc(C(=C2C=CC(=[N+](CC)Cc3cccc(S(=O)(=O)O)c3)C=C2)c2ccc(O)cc2S(=O)(=O)[O-])cc1 | – | 19.3 µM (active)
CCCCCc1ccco1 | – | 23.2 µM (active)
C=C(C)C(=O)OCCC(F)(F)C(F)(F)C(F)(F)C(F)(F)C(F)(F)C(F)(F)F | 6.77% (inactive) | –
CC(C)(C)CCCCCCOC(=O)c1ccccc1C(=O)OCCCCCCC(C)(C)C | -11.3% (inactive) | –
OCC(CO)n1cnc(-c2ccc(F)cc2)c1-c1ccnc(Oc2ccccc2)n1 | -14.1% (inactive) | –
COC(CC(C)CCCC(C)(C)O)OC (stereo not given) | -5.06% (inactive) | –
CCOC(=O)N1CCC(Nc2ccc(Cl)cc2N)CC1 | -2.93% [at 52.9 µM] (inactive) | –
CC(C)N=C=NC(C)C | 4.1% (inactive) | –
COC1CCC=CO1 (stereo not given) | 4.02% (inactive) | –
CCCCCCCC/C=C\CCCCCCCC(=O)OCCO | – | 13.3 µM (active)
CCC(CO)(CO)CO | 10.2% (inactive) | –
CC(=O)C(C)=O | 2.47% (inactive) | –
Cc1ccc(Nc2c(F)cccc2Cl)c(CC(=O)O)c1 | 56.2% [at 52.9 µM] (inactive) | –
COc1ccc(CCN(C)CCCN2CCc3cc(OC)c(OC)cc3CC2=O)cc1OC | -23.3% [at 52.9 µM] (inactive) | –

Compound | activity change, negative = inhibition | Potency
COC(=O)c1sccc1S(N)(=O)=O | 7.03% (inactive) | –
CCC(Cl)CC(Cl)C(Cl)C(Cl)C(Cl)C(C)Cl (stereo not given) | 36.6% [at 23.6 µM] (inactive) | –
Cc1cc([N+](=O)[O-])ccc1N | -10.8% (inactive) | –
CCCCCCCCCCCCCCN(C)C | -11.1% [at 23.6 µM] (inactive) | –
O=C(c1ccccc1)C1CCC1 | 20.9% (inactive) | –
CCN(CC)C(=O)N1CCN(C)CC1 | 9.19% [at 52.9 µM] (inactive) | –
Cc1ccccc1S(N)(=O)=O | 1.34% (inactive) | –
O=C(CCS)OCC(COC(=O)CCS)(COC(=O)CCS)COC(=O)CCS | – | 5.64 µM (active)
CCCCC(CC)COS(=O)(=O)O (stereo not given) | 32.6% (inactive) | –
Cc1ccc(S(=O)(=O)NC(=O)NC2CCCCC2)cc1 | 3% [at 52.9 µM] (inactive) | –
CCO[Si](C)(CCCOCC1CO1)OCC (stereo not given) | – | 39.9 µM (active)
O=[N+]([O-])c1ccc2ncccc2c1 | -8.63% (inactive) | –
CC1CCC(C(C)CS)CC1S (stereo not given) | – | 31.7 µM (active)
O=C1OC(=O)c2c(Br)c(Br)c(Br)c(Br)c21 | 37.3% (inactive) | –
O=C1NC(=O)c2cccc3cccc1c23 | 35.3% (inactive) | –
CCN(CC)C(=O)/C(C#N)=C/c1cc(O)c(O)c([N+](=O)[O-])c1 | 1.66% [at 52.9 µM] (inactive) | –
C[C@@H]1C[C@H]2[C@@H]3CCC4=CC(=O)C=C[C@]4(C)[C@@]3(F)[C@@H](O)C[C@]2(C)[C@@]1(O)C(=O)COP(=O)(O)O | -1.87% (inactive) | –
[Cl][Nd]([Cl])[Cl] | 5.6% (inactive) | –
CCCCCCCC(=O)OCCCCCC | 1.32% (inactive) | –
CCNc1nc(N)nc(Cl)n1 | -5.38% (inactive) | –
